This is part of a sample that, as a whole, favours compounds with a hit. Of some 83,000 tested, about 20% had one in any assay.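 How to read the values: 0–100, growth inhibition (40 = 60% inhibited); 0, no net growth; -100 to 0, cell death (-40 = 40% of starting cells died; -100 = all dead).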 Unmarked numbers belong to inactive results. Calls of active or inactive are those of the source. Rule for the calls: active = growth percent below 10; inactive = the rest.

Holding throughout (assay): NCI-60 one-dose screen, 48 h (100 = growth as untreated, 0 = no growth, -100 = all killed)
The subject of assay [1] is NCI-H23 lung. Conditions: 10 µM unless noted.
The test system of assay [2] is NCI-H226 lung. Conditions: 10 µM unless noted.
For assay [3], the system named is NCI-H322M lung. Conditions: 10 µM unless noted.
Assay [4] has as its system HOP-62 NSCLC. Conditions: 10 µM unless noted.
The subject of assay [5] is NCI-H460 lung. The note with it: 10 µM unless noted.
Assay [6] deals with HOP-92 NSCLC. Conditions: 10 µM.
For assay [7], the system named is NCI-H522 lung. Conditions: 10 µM unless noted.
Assay [8] concerns A549/ATCC NSCLC. Conditions: 10 µM unless noted.
For assay [9], the system named is 786-0 renal. The note with it: 10 µM unless noted.
Assay [10] relates to COLO 205 colon. The note with it: 10 µM unless noted.
Assay [11] has as its system DU-145 prostate. Conditions: 10 µM unless noted.
Assay [12] relates to K-562 leukemia. Conditions: 10 µM unless noted.
For assay [13], the system named is MALME-3M melanoma. The note with it: 10 µM unless noted.
In assay [14] the test system is MDA-MB-231 breast. The note with it: 10 µM unless noted.
Assay [15] concerns RXF 393 renal. Conditions: 10 µM unless noted.
The subject of assay [16] is SF-268 CNS. The note with it: 10 µM unless noted.
The subject of assay [17] is SF-295 CNS. The note with it: 10 µM unless noted.
In assay [18] the test system is SF-539 CNS. Conditions: 10 µM unless noted.
The test system of assay [19] is UACC-257 melanoma. The note with it: 10 µM unless noted.

For the compound `COc1cc(-c2nc(SCCC(C)C)nc(NNC(=O)c3ccncc3)c2C#N)cc(OC)c1OC`, the growth in assay [1] was 91.2%; in assay [2], 93%; in assay [3], 64.6%; in assay [4], 63.9%; in assay [5] it was 105%; in assay [6] it was 32.9%. Further, the growth in assay [7] is 27.9%; in assay [8] it was 76.5%; in [9], 32.3%; in assay [10], 65.9%; in assay [11], 79.1%; in assay [12] it was 74.6%. The growth is 105% in assay [13]; 27.9% in [14]; -16.7% (active) in [15]; 56% in [16]; 65.7% in assay [17]; 71.6% in [18]. For the same compound, in [19], the growth is 94.2%.
Take `C=C1CC[C@@H]2[C@]3(C)COC(c4ccccc4)O[C@@H]3CC[C@@]2(C)[C@@H]1C/C=C1/C(=O)OC[C@H]1O` (some centres not stated): the growth in assay [1] was 96.8%; in assay [2] it was 96.1%; in assay [3] it was 97.1%; in [4], 110%; in assay [5] it was 99.8%; in assay [6], 105%. For the same compound, the growth in assay [7] was 63.5%; in assay [8], 92.6%; in assay [9] it was 111%; in assay [10], 108%; in [11], 92.1%; in assay [12] it was 43.7%. Further, the growth in assay [13] was 110%; in [14], 99.3%; in [15], 127%; in [16], 97.5%; in [17] it was 102%; in [18], 92.1%. For the same compound, the growth in assay [19] is 85%.
Turning to `Cc1ccc(NC(=O)c2ccc(CN3CCOCC3)c(C(F)(F)F)c2)cc1Oc1ccc(-c2[nH]nc3ncnc(N)c23)cc1`, the growth was 84.6% in assay [1]; 66% in [2]; 72% in [3]; 86.9% in assay [4]; 66.3% in [5]; 50.8% in assay [6]. Further, the growth in [7] is 62.5%; in assay [8] it was 65.1%; in [9] it was 69.2%; in [10] it was 18.8%; in [11] it was 76.9%; in assay [12], 20%. Besides, the growth was 27.4% in assay [13]; 54.3% in [14]; 40.5% in assay [15]; 81.6% in [16]; 63.2% in assay [17]; 49.3% in assay [18]. In assay [19], the growth was 48.7%.
On to `Brc1ccccc1/C=N/Nc1nc(N/N=C/c2ccccc2Br)nc(N2CCOCC2)n1`, for which the growth is 105% in assay [1]; 95.1% in assay [2]; 96.8% in assay [3]; 108% in [4]; 103% in assay [5]; 112% in assay [6]. Besides, the growth in assay [7] is 86.6%; in assay [8], 97.1%; in assay [9], 61.3%; in [10] it was 86.1%; in assay [11], 98.3%; in assay [12], 94.1%. Further, the growth is 143% in assay [13]; 103% in assay [14]; 69.6% in [15]; 102% in assay [16]; 85.5% in [17]; 105% in [18]. For the same compound, the growth in [19] was 104%.
In the case of `COC(=O)C(Cc1ccccc1)Nc1nc(NC(Cc2ccccc2)C(=O)OC)nc(N2CCOCC2)n1` (configuration not stated), the growth in [1] is 107%; in assay [2], 102%; in assay [3], 97.4%; in assay [4], 97.3%; in assay [5], 107%; in assay [6] it was 119%. The growth in [7] was 91%; in assay [8], 108%; in assay [9], 100%; in assay [10], 105%; in [11] it was 112%; in assay [12], 91.6%. In addition, the growth is 105% in assay [13]; 103% in assay [14]; 113% in assay [15]; 103% in assay [16]; 108% in assay [17]; 98% in [18]. Further, the growth in assay [19] is 103%.
As for `COc1cc(OC)c(/C=C/S(=O)(=O)Cc2ccc(OC)c(NCC(=O)NO)c2)c(OC)c1`, the growth in [1] was 15.4%; in [2] it was 25.6%; in [3], 45.6%; in assay [4], 20.8%; in assay [5], 10.8%; in assay [6], 51.8%. The growth in assay [7] was 3.67% (active); in assay [8] it was 22.3%; in assay [9] it was 28.1%; in assay [10], -67.6% (active); in [11] it was 13.8%; in assay [12], 11.6%. For the same compound, the growth was 61.8% in assay [13]; 25.4% in [14]; -0.671% (active) in assay [15]; 31.9% in assay [16]; 6.88% (active) in [17]; -5.59% (active) in assay [18]. In addition, in assay [19], the growth is 62.4%.
With `Clc1cccc(/C=N/Nc2nc(N/N=C/c3cccc(Cl)c3Cl)nc(N3CCCCC3)n2)c1Cl`, the growth in assay [1] was 99.7%; in [2], 97.5%; in [3], 90%; in assay [4], 98.2%; in assay [5], 33.8%; in assay [6], 86.2%. The growth was 76.6% in assay [7]; 55.6% in [8]; 102% in assay [9]; 90.3% in assay [10]; 73.4% in [11]; 78.1% in assay [12]. The growth was 92.5% in [13]; 84.2% in assay [14]; 112% in assay [15]; 86.4% in [16]; 92.7% in [17]; 84.3% in [18]. Further, the growth in assay [19] is 100%.
As to `O=S(=O)(NCCCNc1nccc(-c2[nH]c(-c3ccccc3)nc2-c2ccc(Cl)c(O)c2)n1)c1cccc2ccccc12`, the growth in assay [1] is 30.6%; in assay [2], 32.9%; in [3], 50.9%; in assay [4], 30.9%; in assay [5] it was 15.5%; in assay [6] it was 51.4%. The growth is 25.2% in assay [7]; 26.5% in [8]; 47.9% in assay [9]; 93.8% in [10]; 27.6% in assay [11]; 17% in [12]. For the same compound, the growth is 6.39% (active) in [13]; 45.9% in assay [14]; -9.57% (active) in assay [15]; 46.8% in assay [16]; 12.9% in assay [17]; 44.8% in assay [18]. Besides, in assay [19], the growth was 27%.
